# Measurements: PubChem BioAssay AID1053 (University of Pittsburgh Molecular Library Screening Center, 2008)
# Values joined by “and” are separate entries in the source; they are usually repeats but may differ in a detail not shown here. Equal entries are not always repeated. Unmarked numbers belong to inactive results. How the calls were made is not given here.
# Target: Serine/threonine-protein kinase PLK1 (Homo sapiens) (UniProt P53350)
# Experiment: Plk1 polo box domain binding inhibitors, SAR follow-up, biochemical, fluorescence polarization, purchased analogs (AID 1053)
# Details: Plk1 PBD fluorescence polarization peptide binding; at 20 µM; hits give high values
# Sequence of Serine/threonine-protein kinase PLK1 (Homo sapiens) (P53350 whole entry, looked up, the tested form may be a part): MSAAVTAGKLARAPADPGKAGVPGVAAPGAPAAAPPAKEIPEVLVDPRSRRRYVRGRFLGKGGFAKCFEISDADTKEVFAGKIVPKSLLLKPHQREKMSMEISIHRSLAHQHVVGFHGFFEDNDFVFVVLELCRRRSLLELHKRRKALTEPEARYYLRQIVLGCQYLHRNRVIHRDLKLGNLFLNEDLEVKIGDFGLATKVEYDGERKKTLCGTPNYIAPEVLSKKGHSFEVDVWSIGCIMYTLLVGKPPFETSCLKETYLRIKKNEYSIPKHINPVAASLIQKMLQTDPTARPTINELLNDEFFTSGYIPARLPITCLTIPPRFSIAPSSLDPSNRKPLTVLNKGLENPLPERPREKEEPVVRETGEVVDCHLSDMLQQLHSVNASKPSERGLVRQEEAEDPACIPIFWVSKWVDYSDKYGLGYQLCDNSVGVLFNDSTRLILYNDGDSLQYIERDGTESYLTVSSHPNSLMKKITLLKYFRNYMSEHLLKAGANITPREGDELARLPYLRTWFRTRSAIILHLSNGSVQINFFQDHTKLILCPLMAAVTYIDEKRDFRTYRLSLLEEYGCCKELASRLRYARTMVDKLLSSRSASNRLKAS
row,Compound,inhibition
1,CCOC(=O)c1ccc(NC(=O)c2ccc(Cl)c(Cl)c2)cc1,6.96%
2,CC(=O)N(/N=C1\Sc2ccccc2C1=O)c1cccc(C)c1,20.1%
3,CC(=O)N(CN1C(=O)c2ccccc2C1=O)c1ccccc1Cl,-37.3% and -49.8%
4,CCOC(=O)c1ccc(NC(=O)C2Oc3ccccc3OC2C)cc1 (configuration not stated),-28.8%
5,CCOC(=O)c1ccc(N=Cc2c(O)n(Cc3cccs3)c(=O)[nH]c2=O)cc1,-25.6%
6,CCCCCC(=O)N(CN1C(=O)c2ccccc2C1=O)c1ccccc1OC,-35.4%
7,Cc1ccc(N(CN2C(=O)c3ccc([N+](=O)[O-])cc3C2=O)C(=O)C(c2ccccc2)c2ccccc2)cc1,-39.6%
8,CC(=O)N(/C=C1\Sc2ccccc2C1=O)c1cc(C(F)(F)F)ccc1Cl,-73.4% and -36.2%
9,COc1ccc(N(/N=C2\Sc3ccccc3C2=O)C(C)=O)cc1,30.5%
10,CCOc1ccc(-c2nc3c(=O)n(C)c(=O)nc-3n(C)n2)cc1OC,34.4%
11,CC(=O)N(CN1C(=O)c2ccccc2C1=O)c1ccc2ccccc2c1,-49.2%
12,COc1ccc(N(CN2C(=O)c3cc(Cl)c(Cl)cc3C2=O)C(C)=O)cc1,-52.7%
13,COc1ccc(N(CN2C(=O)c3ccccc3C2=O)C(C)=O)cc1,-43.9% and -51.6%
14,CC1CN(c2cc3nccnc3cc2F)CC(C)O1 (configuration not stated),-46.8%
15,COc1ccc(-c2nnc3[nH]c(=O)n(C)c(=O)c3n2)cc1OC,-22.8% and -20.3%
16,CCOC(=O)c1ccc(N=Cc2c(O)n(CC)c(=O)[nH]c2=O)cc1,-76.6%
17,CCOc1cc(-c2nnc3[nH]c(=O)n(C)c(=O)c3n2)ccc1OC(C)C,15.8%
18,CCOC(=O)c1ccc(NC(=O)C2CCCCC2C(=O)O)cc1 (configuration not stated),-39.1%
19,O=C1NC(=O)C(=Cc2cc(Cl)c(OCc3ccc(C(=O)O)cc3)c(Cl)c2)C(=O)N1,-37.4%
20,CC(=O)N(/N=C1\Sc2ccccc2C1=O)c1cc(C)ccc1C,33%
21,CCOC(=O)c1ccc(N=Cc2c(O)n(C3CCCCC3)c(=O)n(C3CCCCC3)c2=O)cc1,13.1%
22,COc1ccc(-c2nc3c(=O)n(C)c(=O)nc-3n(C)n2)cc1OC,1.9%
